About 79,000 compounds went through this panel and 15% of them were active in at least one assay; those are over-represented in the sample as a whole. Unmarked numbers belong to inactive results. Calls of active or inactive are those of the source. No stated cut-off is given here; in the data, active means growth inhibition above about 70%; inactive means the rest.

Assay [1] is described as follows: NCI Yeast Anticancer Drug Screen. Data for the rad50 strain (AID 155).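 Further: 0% = growth of vehicle-only cultures of the same strain.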 Conditions: S. cerevisiae rad50 strain growth inhibition, stronger effect = higher value. Summed up:
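Relative growth inhibition (compound vs vehicle) was measured in yeast with a defined repair-gene alteration.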

Assay [2] is described as follows: NCI Yeast Anticancer Drug Screen. Data for the mec2-1 strain (AID 157). To be noted: S. cerevisiae mec2-1 strain, stronger effect = higher value. Summed up: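 Strain: mec2-1 (DNA repair/cell cycle alteration). Compound exposure, then growth measured; inhibition expressed relative to vehicle.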
The nature of assay [3]: NCI Yeast Anticancer Drug Screen. Data for the sgs1 mgt1 strain (AID 161).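 Further: 0% = growth of cultures given vehicle only.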 Conditions: S. cerevisiae sgs1 mgt1 strain, stronger effect = higher value. The method, boiled down: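 Mutant yeast exposed to compound; growth scored against vehicle-only wells.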
A short description of assay [4]: NCI Yeast Anticancer Drug Screen. Data for the cln2 rad14 strain (AID 165).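 Further: 0% = growth equal to vehicle treated cultures.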 To be noted: S. cerevisiae cln2 rad14 strain, stronger effect = higher value. Summed up: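 Compounds are applied to the cln2 rad14 yeast strain, and growth is then compared with that of vehicle-treated cultures to give inhibition.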
Assay [5] in a line: NCI Yeast Anticancer Drug Screen. Data for the bub3 strain (AID 167). Conditions: S. cerevisiae bub3 mutant strain, stronger effect = higher value. Summed up:
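Screening used yeast with an engineered genetic alteration affecting cell cycle control. Compound-exposed cultures were compared with vehicle cultures, and reduced growth was taken as inhibition.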

A short description of assay [6]: NCI Yeast Anticancer Drug Screen. Data for the mlh1 rad18 strain (AID 175). Conditions: S. cerevisiae mlh1 rad18 strain growth inhibition, stronger effect = higher value. The method, boiled down: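 Read-out is yeast growth inhibition, calculated against vehicle-only controls. The compound was applied to a strain engineered with DNA damage repair alterations.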
[7] abbreviates: at 5.0 µM (retest, dose inferred, filed as 0.5).
Where [8] appears, read: at 50.0 µM (retest, dose inferred, filed as 5.0).

Take `CN1C(=O)[C@@H]2N(N(C)C1=O)[C@@]1(Br)C(=O)N(C)C(=O)[C@@]21Br`: the growth inhibition in assay [1] (setting [7]) was 18%; in assay [1] (setting [8]), 78% (active); in assay [1] (at 50.0 µM) it was 92.5% (active); in assay [2] (setting [7]), 4%; in assay [2] (setting [8]) it was 57%; in assay [2] (at 50.0 µM), 79% (active). Further, the growth inhibition was 18% in assay [3] (setting [7]); 84% (active) in assay [3] (setting [8]); 87.8% (active) in assay [3] (at 50.0 µM); 4% in assay [4] (setting [7]); 24% in assay [4] (setting [8]); 67.8% in assay [4] (at 50.0 µM). Further, the growth inhibition was 1% in assay [5] (setting [7]); 53% in assay [5] (setting [8]); 94.5% (active) in assay [5] (at 50.0 µM); 14% in assay [6] (setting [7]); 91% (active) in assay [6] (setting [8]); 97.8% (active) in assay [6] (at 50.0 µM).

`COc1ccc2c(c1)C(=O)/C(=C/c1ccc([N+](=O)[O-])o1)CO2`: the growth inhibition in assay [1] (setting [7]) is 15%; in assay [1] (setting [8]), 99% (active); in assay [1] (at 50.0 µM), 97.2% (active); in assay [2] (setting [7]), 10%; in assay [2] (setting [8]), 100% (active); in assay [2] (at 50.0 µM) it was 38.2%. Also, the growth inhibition is 33% in assay [3] (setting [7]); 100% (active) in assay [3] (setting [8]); 98.1% (active) in assay [3] (at 50.0 µM); 15% in assay [4] (setting [7]); 99% (active) in assay [4] (setting [8]); 57.1% in assay [4] (at 50.0 µM). Further, the growth inhibition was 15% in assay [5] (setting [7]); 99% (active) in assay [5] (setting [8]); 89.8% (active) in assay [5] (at 50.0 µM); 78% (active) in assay [6] (setting [7]); 99% (active) in assay [6] (setting [8]); 98.2% (active) in assay [6] (at 50.0 µM).

Regarding `COC1=CC(=O)C(O)=C/C1=C\C=C\c1ccccc1`, the growth inhibition in assay [1] (setting [7]) is 67%; in assay [1] (setting [8]) it was 97% (active); in assay [1] (at 50.0 µM), 95% (active); in assay [2] (setting [7]) it was 59%; in assay [2] (setting [8]) it was 99% (active); in assay [2] (at 50.0 µM), 97% (active). Moreover, the growth inhibition is 84% (active) in assay [3] (setting [7]); 99% (active) in assay [3] (setting [8]); 97% (active) in assay [3] (at 50.0 µM); 50% in assay [4] (setting [7]); 99% (active) in assay [4] (setting [8]); 95.3% (active) in assay [4] (at 50.0 µM). In addition, the growth inhibition is 36% in assay [5] (setting [7]); 98% (active) in assay [5] (setting [8]); 96.6% (active) in assay [5] (at 50.0 µM); 83% (active) in assay [6] (setting [7]); 99% (active) in assay [6] (setting [8]); 96.8% (active) in assay [6] (at 50.0 µM).

As for `COc1ccc2nccc(C(=O)CBr)c2c1`, the growth inhibition was 24% in assay [1] (setting [7]); 23% in assay [1] (setting [8]); 92% (active) in assay [1] (at 50.0 µM); 32% in assay [2] (setting [7]); -5% in assay [2] (setting [8]); 93% (active) in assay [2] (at 50.0 µM). Moreover, the growth inhibition in assay [3] (setting [7]) is 61%; in assay [3] (setting [8]), 20%; in assay [3] (at 50.0 µM), 97.4% (active); in assay [4] (setting [7]), -1%; in assay [4] (setting [8]) it was 10%; in assay [4] (at 50.0 µM) it was 31.3%. For the same compound, the growth inhibition is 13% in assay [5] (setting [7]); 34% in assay [5] (setting [8]); 97.2% (active) in assay [5] (at 50.0 µM); 31% in assay [6] (setting [7]); 37% in assay [6] (setting [8]); 96.6% (active) in assay [6] (at 50.0 µM).

On to `O=C(CCCN1CCC2(CC1)CC(c1ccccc1)OC2=O)c1ccc(F)cc1` (stereo not given), for which the growth inhibition in assay [1] (setting [7]) is 48%; in assay [1] (setting [8]), 76% (active); in assay [1] (at 50.0 µM), 86.3% (active); in assay [2] (setting [7]) it was 33%; in assay [2] (setting [8]), 65%; in assay [2] (at 50.0 µM), 87.9% (active). Also, the growth inhibition in assay [3] (setting [7]) was 44%; in assay [3] (setting [8]), 87% (active); in assay [3] (at 50.0 µM) it was 94.7% (active); in assay [4] (setting [7]), 41%; in assay [4] (setting [8]) it was 84% (active); in assay [4] (at 50.0 µM), 89.8% (active). In addition, the growth inhibition was 39% in assay [5] (setting [7]); 90% (active) in assay [5] (setting [8]); 95.2% (active) in assay [5] (at 50.0 µM); 34% in assay [6] (setting [7]); 63% in assay [6] (setting [8]); 95.9% (active) in assay [6] (at 50.0 µM).

On to `CC12CCC(C(Br)(Br)C1=O)C2(C)C` (stereo not given), for which the growth inhibition in assay [1] (setting [7]) was 29%; in assay [1] (setting [8]) it was 60%; in assay [1] (at 50.0 µM), 40.6%; in assay [2] (setting [7]), 17%; in assay [2] (setting [8]), 46%; in assay [2] (at 50.0 µM), 59.4%. The growth inhibition in assay [3] (setting [7]) is 26%; in assay [3] (setting [8]), 56%; in assay [3] (at 50.0 µM) it was 72.1% (active); in assay [4] (setting [7]) it was 22%; in assay [4] (setting [8]) it was 41%; in assay [4] (at 50.0 µM), 30.5%. The growth inhibition in assay [5] (setting [7]) is 18%; in assay [5] (setting [8]), 74% (active); in assay [5] (at 50.0 µM), 86.8% (active); in assay [6] (setting [7]), 16%; in assay [6] (setting [8]), 68%; in assay [6] (at 50.0 µM), 88.7% (active).

On to `COc1cccc(C(c2cc3c(cc2O)OCO3)N2CCCC2)c1O` (stereo not given), for which the growth inhibition is 0% in assay [1] (setting [7]); 52% in assay [1] (setting [8]); 48.2% in assay [1] (at 50.0 µM); 1% in assay [2] (setting [7]); 44% in assay [2] (setting [8]); 46.5% in assay [2] (at 50.0 µM). Besides, the growth inhibition was -5% in assay [3] (setting [7]); 48% in assay [3] (setting [8]); 61.1% in assay [3] (at 50.0 µM); -6% in assay [4] (setting [7]); 24% in assay [4] (setting [8]); 7.85% in assay [4] (at 50.0 µM). Also, the growth inhibition in assay [5] (setting [7]) is 6%; in assay [5] (setting [8]) it was 47%; in assay [5] (at 50.0 µM), 41.2%; in assay [6] (setting [7]), -1%; in assay [6] (setting [8]), 62%; in assay [6] (at 50.0 µM), 77% (active).

Take `C1CCC2CC3(CCNCC3)CCC2C1` (stereo not given): the growth inhibition is 14% in assay [1] (setting [7]); 55% in assay [1] (setting [8]); 75.2% (active) in assay [1] (at 50.0 µM); 9% in assay [2] (setting [7]); 55% in assay [2] (setting [8]); 55.4% in assay [2] (at 50.0 µM). Moreover, the growth inhibition in assay [3] (setting [7]) was 16%; in assay [3] (setting [8]) it was 79% (active); in assay [3] (at 50.0 µM) it was 88.4% (active); in assay [4] (setting [7]) it was 12%; in assay [4] (setting [8]) it was 82% (active); in assay [4] (at 50.0 µM), 83.7% (active). For the same compound, the growth inhibition in assay [5] (setting [7]) was 11%; in assay [5] (setting [8]), 66%; in assay [5] (at 50.0 µM), 86.8% (active); in assay [6] (setting [7]) it was 9%; in assay [6] (setting [8]), 73% (active); in assay [6] (at 50.0 µM) it was 92% (active).

For the compound `CN(C)c1ccc(SC(=S)NCc2ccccc2)cc1`, the growth inhibition in assay [1] (setting [7]) is 4%; in assay [1] (setting [8]) it was 92% (active); in assay [1] (at 50.0 µM), 97.5% (active); in assay [2] (setting [7]), -7%; in assay [2] (setting [8]), 92% (active); in assay [2] (at 50.0 µM), 98.2% (active). Besides, the growth inhibition in assay [3] (setting [7]) is -2%; in assay [3] (setting [8]), 82% (active); in assay [3] (at 50.0 µM) it was 96.3% (active); in assay [4] (setting [7]) it was -3%; in assay [4] (setting [8]), 28%; in assay [4] (at 50.0 µM), 95.8% (active). Besides, the growth inhibition was -8% in assay [5] (setting [7]); 96% (active) in assay [5] (setting [8]); 97% (active) in assay [5] (at 50.0 µM); 4% in assay [6] (setting [7]); 90% (active) in assay [6] (setting [8]); 94.4% (active) in assay [6] (at 50.0 µM).

For `CCCCCN(C(=O)CCl)c1ccccc1`, the growth inhibition is 2% in assay [1] (setting [7]); 36% in assay [1] (setting [8]); 55.7% in assay [1] (at 50.0 µM); -3% in assay [2] (setting [7]); 14% in assay [2] (setting [8]); 35.2% in assay [2] (at 50.0 µM). For the same compound, the growth inhibition in assay [3] (setting [7]) was -1%; in assay [3] (setting [8]), 19%; in assay [3] (at 50.0 µM) it was 53.7%; in assay [4] (setting [7]), 3%; in assay [4] (setting [8]), 5%; in assay [4] (at 50.0 µM) it was 13.8%. For the same compound, the growth inhibition was -4% in assay [5] (setting [7]); 6% in assay [5] (setting [8]); 50.5% in assay [5] (at 50.0 µM); -2% in assay [6] (setting [7]); 24% in assay [6] (setting [8]); 67.6% in assay [6] (at 50.0 µM).

Values taken from PubChem BioAssay (NCI).
